Screening data as filed in PubChem.
Hits are enriched below; roughly 7.4% of the tested compounds scored in any of these assays.
NIH3T3 tox = cytotoxic compounds in NIH 3T3 cells. actives 4.3% (n = 94,000). Potency, µM (titrated, usually from 96.7 µM), usual class: inhibitors. NIH 3T3 viability, CellTiter-Glo ATP luminescence, 48-72 h; also: nearly all actives have a fitted effect of over 55% in size
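Cells were seeded at 400 per well, treated with pin-transferred compound, and kept 48 or 72 hr at 37 °C before CellTiter-Glo addition and luminescence imaging of cellular ATP.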
HEK cytotox = kills HEK 293 cells | Potency, µM (doses to about 115 µM), actives largely listed as inhibitors | HEK 293 viability, ATP luminescence (CellTiter-Glo), 48-72 h | actives 6.6% (n = 94,000); also: nearly all actives have a fitted effect of over 60% in size
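Viability of HEK 293 cells, plated at 250 cells/well, was judged by cellular ATP after compound treatment for 48 or 72 hr. Luminescence was imaged 10 min after CellTiter-Glo addition at room temperature.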
NPR1 antag = antagonists of human natriuretic peptide receptor Npr1; P16066; HEK293 hNpr1 GloSensor cGMP, ANP-stimulated luminescence; Potency, µM (highest dose often 46.3 µM), usual class: inhibitors; actives 1.6% (n = 76,000); calls by dose curve; also: nearly all actives have a fitted effect of over 60% in size
Target sequence (P16066 whole entry, looked up): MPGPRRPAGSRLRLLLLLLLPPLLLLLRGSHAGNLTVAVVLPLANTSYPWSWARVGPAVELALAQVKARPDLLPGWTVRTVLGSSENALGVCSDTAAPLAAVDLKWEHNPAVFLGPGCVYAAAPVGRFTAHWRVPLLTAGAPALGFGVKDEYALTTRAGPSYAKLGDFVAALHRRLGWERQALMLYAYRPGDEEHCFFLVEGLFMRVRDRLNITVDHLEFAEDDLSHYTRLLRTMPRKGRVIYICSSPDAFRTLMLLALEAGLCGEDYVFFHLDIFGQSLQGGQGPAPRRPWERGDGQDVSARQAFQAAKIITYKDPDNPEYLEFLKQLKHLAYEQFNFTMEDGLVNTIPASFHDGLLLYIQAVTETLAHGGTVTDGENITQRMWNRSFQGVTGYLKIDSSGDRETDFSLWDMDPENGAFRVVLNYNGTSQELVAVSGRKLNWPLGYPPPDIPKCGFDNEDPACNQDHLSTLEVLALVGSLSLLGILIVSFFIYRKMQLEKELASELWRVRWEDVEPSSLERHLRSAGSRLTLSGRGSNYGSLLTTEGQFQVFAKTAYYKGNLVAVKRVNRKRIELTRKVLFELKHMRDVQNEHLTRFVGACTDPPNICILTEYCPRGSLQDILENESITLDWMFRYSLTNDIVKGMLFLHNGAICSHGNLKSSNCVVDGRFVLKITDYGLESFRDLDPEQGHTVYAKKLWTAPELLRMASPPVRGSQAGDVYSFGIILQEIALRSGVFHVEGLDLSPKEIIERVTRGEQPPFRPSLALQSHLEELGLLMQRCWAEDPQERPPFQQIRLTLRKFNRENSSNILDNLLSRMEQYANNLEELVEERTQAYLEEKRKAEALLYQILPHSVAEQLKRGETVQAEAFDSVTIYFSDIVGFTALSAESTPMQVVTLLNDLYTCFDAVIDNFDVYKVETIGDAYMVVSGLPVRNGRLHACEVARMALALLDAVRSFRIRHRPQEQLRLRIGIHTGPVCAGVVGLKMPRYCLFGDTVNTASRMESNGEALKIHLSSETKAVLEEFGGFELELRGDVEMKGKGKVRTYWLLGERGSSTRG
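HEK293 cells stably expressing human Npr1 and cGMP GloSensor pGS-40F, loaded 2 h with 2% GloSensor reagent, given compound 30 min at room temperature. Luminescence read before and 20 min after 0.1 nM hNppA.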
Luciferase inh = blocks purified firefly luciferase enzyme activity. P08659. purified P. pyralis luciferase, luminescence, biochemical. Potency, µM (titrated, usually from 115 µM), usual class: inhibitors. actives 2.5% (n = 76,000); also: nearly all actives have a fitted effect of over 65% in size
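Purified 10nM P. pyralis luciferase with 10uM D-luciferin and 10uM ATP in 50mM Tris acetate pH 7.5, 10mM Mg acetate, 0.01% Tween-20, 0.05% BSA. qHTS titration; luminescence read by CCD imager.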
HEK293 viab = reduces viability of HEK-293 SNCA reporter cells | actives 0.12% (n = 150,000) | Potency, µM (doses to about 57.1 µM), usual class: cytotoxic | HEK-293-SNCA-luc viability, GF-AFC fluorescence, 24 h; also: nearly all actives have a fitted effect of over 30% in size
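HEK-293-SNCA-luc cells (1500/well) plated 24 h, then exposed 24 h to a dilution series; GF-AFC added 30 min at 37C, fluorescence 405/540 nm; normalised to medium-only and DMSO wells, Hill fit.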
SNCA expr inhib = inhibitors of alpha-synuclein (SNCA) gene expression. Potency, µM (titrated, usually from 57.2 µM), most hits filed as inhibitors. HEK-293 SNCA-luciferase knock-in, luminescence, 24 h. AID 1671194. actives 0.17% (n = 140,000); also: nearly all actives have a fitted effect of over 45% in size
Of the large screens only hits and unclear results are named; the others gave an inactive call; ! = not confirmed by another sample. Unless noted, calls follow the shape of the dose curve; as a rule, active = well fitted curve in the direction sought with a large enough effect; inconclusive = small, poorly fitted or top-dose-only effect, or another doubt; inactive = no such curve, though single readings can be large; an effect the other way counts as inactive or inconclusive.

O=C(c1cccc(-c2ccccn2)c1)N1CCN(C(=O)c2ccccc2Cl)CC1	NIH3T3 tox inconclusive, HEK cytotox inconclusive (no result: NPR1 antag, Luciferase inh)
CCn1ncc(NC(=O)Cn2ncc3cc(-c4ccc(C(=O)N(C)C)cc4)ccc32)n1	HEK cytotox 45µM, Luciferase inh 6.3µM
Cc1ccc(-c2cccc(CN3CCCC3C(=O)NC(C)C)c2)cc1Cl (stereo not given)	NIH3T3 tox 22µM, HEK cytotox 22µM (no result: NPR1 antag, Luciferase inh, HEK293 viab, SNCA expr inhib)
Cc1noc(C)c1C(=O)N1CCC2(CC1)CN(C(=O)c1ccc(Cl)cc1)CCO2	NIH3T3 tox 6.3µM, SNCA expr inhib inconclusive (no result: NPR1 antag, Luciferase inh)
COc1ccc(-c2cc(N3CCCC(NC(=O)c4ccc(C)c(F)c4)C3)n[nH]2)cc1 (stereo not given)	NIH3T3 tox inconclusive, HEK cytotox inconclusive
COc1cc(-c2cc(C)c3cccc(OC)c3n2)cc2c1OCCN(C(=O)CCN)C2	NIH3T3 tox 89µM, HEK cytotox inconclusive
COc1ccc(Cl)cc1C(=O)N1CCC(Oc2nccnc2N(C)C)C1 (stereo not given)	HEK cytotox inconclusive, Luciferase inh inconclusive
Cn1ccc(Nc2nccc3c(=O)cc(-c4cn[nH]c4)oc23)n1	NIH3T3 tox 79µM, HEK cytotox inconclusive, SNCA expr inhib inconclusive
CCCN(C)c1nccnc1OC1CCN(C(=O)C(CC)CC)C1 (stereo not given)	NIH3T3 tox inconclusive, HEK cytotox inconclusive, Luciferase inh 32µM
Cc1cc(C)c(CNC(=O)c2nc(-c3ccc(CN(C)C)cc3)cc3c2ccn3C(C)C)c(=O)[nH]1	NIH3T3 tox 14µM, HEK cytotox inconclusive, HEK293 viab inconclusive
COc1cccc(CN2CC(Oc3ccccc3C(=O)NC3CC3)C2)c1	HEK cytotox inconclusive
CCOc1ccc(NC(=O)c2cc(CN3CCCC3)on2)cc1	none (no result: NIH3T3 tox, HEK cytotox, NPR1 antag, Luciferase inh)
COc1ccc(C(=O)NCCNC(=O)c2cccc(-c3cc(F)ccc3OC)c2)cc1	NIH3T3 tox inconclusive, HEK cytotox 39.8µM (no result: NPR1 antag, Luciferase inh)
CCNC(=O)Cc1c[nH]c2ncc(-c3cccnc3OC)cc12	NIH3T3 tox 89µM
COc1cccc(-c2c(C(=O)NCCCc3ccccc3)nc3sccn23)c1	NIH3T3 tox inconclusive, HEK cytotox inconclusive, SNCA expr inhib inconclusive (no result: NPR1 antag, Luciferase inh)
COc1ccc(-c2cnc3[nH]cc(CC(=O)N4CCNC(=O)C4)c3c2)cc1	NIH3T3 tox inconclusive
COc1ccc(-c2nnc3ccc(N(C)Cc4ccccc4)nn23)nc1	NIH3T3 tox inconclusive, HEK cytotox inconclusive
COc1ccccc1CNC[C@H]1O[C@H](Cc2cc(-c3ccccc3)on2)CC[C@@H]1O	NIH3T3 tox 89µM, HEK cytotox inconclusive
COc1ccc2[nH]c3c(c2c1)CCNC31CCN(C(=O)c2sccc2C)CC1	HEK cytotox inconclusive, NPR1 antag inconclusive, SNCA expr inhib inconclusive
Cc1nc2ccc(C(=O)N3CCC4(CC3)CC(=O)c3c(cnn3C(C)C)C4)cc2[nH]1	none (no result: NIH3T3 tox, HEK cytotox, NPR1 antag, Luciferase inh)
COc1ccc(F)cc1-c1cccc(C(=O)NCCNC(=O)c2ccc(C)cc2)c1	HEK cytotox inconclusive, SNCA expr inhib inconclusive (no result: NPR1 antag, Luciferase inh)
Cc1nc2cccnc2n1CC1CCCN(S(=O)(=O)c2ccc(F)c(Cl)c2)C1 (stereo not given)	NIH3T3 tox inconclusive, HEK cytotox inconclusive, SNCA expr inhib inconclusive
COc1ccccc1-c1cc2c(ccn2C)c(C(=O)NCCN2CCNC2=O)n1	NIH3T3 tox 100µM
CC(C)c1ccc(CC(=O)N2CCCc3ncc(C(=O)NCCN(C)C)cc32)cc1	NIH3T3 tox 100µM, HEK cytotox inconclusive
COC(=O)[C@@H]1Cc2c([nH]c3ccccc23)[C@H]2C[C@H](NCCNC(C)=O)C[C@@H](c3ccccc3)N21	NIH3T3 tox inconclusive, HEK cytotox 89µM
COCCN[C@@H]1C[C@@H]2c3[nH]c4ccccc4c3C[C@@H](C(=O)OC)N2[C@H](c2ccc(C(C)C)cc2)C1	NIH3T3 tox 28µM, HEK cytotox inconclusive, NPR1 antag inconclusive
CN(C)c1ccc(C(=O)N[C@H]2C[C@H]3C(=O)NC[C@@H](CCC(=O)NCc4ccc(F)cc4)N3C2)cc1	none
CC(C)CN1C(=O)C(C)(C)[S+](=O)([O-])[C@H]2CN(Cc3cccc(C(=O)O)c3)C[C@@H]21	NIH3T3 tox inconclusive
O=C(Nc1nc2ccccc2s1)C1CC(=O)N(c2n[nH]c3cccc(F)c23)C1 (stereo not given)	NIH3T3 tox 25µM, HEK cytotox 13µM, SNCA expr inhib inconclusive
COC(=O)[C@@H]1Cc2c([nH]c3ccccc23)[C@H]2C[C@@H](NCCc3cnc[nH]3)C[C@@H](c3ccccc3F)N21	NIH3T3 tox 28µM, HEK cytotox 25µM
C=CCOc1cccc(-c2nc(C(=O)Nc3ccc(F)cc3)cs2)c1	HEK cytotox inconclusive
O=C(CC1CCCC1)N1CC[C@@H]2COCCN(Cc3ccccc3)[C@@H]2C1	HEK cytotox 79.4µM
C=CCO[C@@H]1C[C@H]2C(=O)Nc3ccc(-c4ccc(F)cc4F)cc3C(=O)N2C1	NIH3T3 tox 50µM, HEK cytotox inconclusive, HEK293 viab inconclusive
CC(=O)N1CCC2(CC1)CN(C(=O)c1ccc(Cl)cc1)CCO2	HEK cytotox inconclusive (no result: NPR1 antag, Luciferase inh)
COC(=O)[C@@H]1Cc2c([nH]c3ccccc23)[C@H]2C[C@@H](NCCN(C)C)C[C@@H](c3ccc(F)cc3)N21	NIH3T3 tox 14µM, HEK cytotox 20µM
COC(=O)N(C)Cc1cccc(N2CCN([S+](=O)([O-])c3c(Cl)cccc3Cl)CC2)c1F	NIH3T3 tox inconclusive, HEK cytotox 14.1µM (no result: NPR1 antag, Luciferase inh, HEK293 viab, SNCA expr inhib)
COC(=O)[C@@H]1Cc2nc[nH]c2CN1Cc1ccc(C)cc1	NIH3T3 tox inconclusive
CCCCNC(=O)C1CCN(C(=O)c2ncn3c2COC(c2ccc(F)cc2)C3)CC1 (stereo not given)	Luciferase inh 40µM
CCn1ncc(CN2CCCCCCNC(=O)[C@@H]3CCC[C@@H]32)c1C	NIH3T3 tox inconclusive, HEK cytotox inconclusive
Cc1ccccc1CC(=O)N1CCC2(CC1)N=C(c1cccc(Br)c1)NO2	NIH3T3 tox inconclusive, HEK cytotox 89µM, NPR1 antag inconclusive, HEK293 viab inconclusive
NC(=O)[C@@H]1CN(C(=O)c2cncnc2)C[C@H]1COc1ccccc1	none
COc1cccc(C(=O)N2CC(Oc3ccccc3-c3nc(-c4ccccc4)no3)C2)c1	NIH3T3 tox inconclusive, HEK cytotox 20µM, Luciferase inh inconclusive, HEK293 viab inconclusive, SNCA expr inhib inconclusive
O=c1c(-c2ccc(O)cc2)coc2cc(O)cc(O)c12	SNCA expr inhib 2.8µM! (no result: NIH3T3 tox, HEK cytotox, NPR1 antag, Luciferase inh)
CN(C)S(=O)(=O)N1CCCC(Cn2c(C3CC3)nc3cccnc32)C1 (stereo not given)	none
CCc1nn(-c2ccc(OC)cc2)c(Oc2ccccc2F)c1CCC(=O)NC(C)C	NIH3T3 tox inconclusive, HEK cytotox inconclusive
Cc1ccc(C(=O)N2CCc3onc(-c4cccc5ccccc45)c3C2)cc1	NIH3T3 tox inconclusive, HEK cytotox 39.8µM, HEK293 viab inconclusive, SNCA expr inhib inconclusive
